What was measured:
Assay in all cases: PBM binding z-score (relative to random genomic background probes); higher = stronger binding; sequences stand for … in GC…GCGATTGACAGCGTAGAATGAAGG
[1] = test system: RARb homodimer (NR concentration 270 nM)
Procedure, shortened: (§1)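 Random background probes are the reference for binding z-scores. These scores derive from regression-normalized fluorescence on custom Agilent 4×180K protein-binding microarrays incubated 1 h with ligand-free nuclear receptor dimers. Binding was detected with antibodies against each partner (one per run).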

[2] = test system: RARg:RXRa (NR concentration 270 nM, RXRa partner concentration 90 nM)
Procedure, shortened: as §1

[3] = test system: RARg homodimer (NR concentration 270 nM)
Procedure, shortened: as §1

[4] = test system: RXRa DBDmut IVT, anti-RXR (DBD mutation: RXRa K156A/R161A, NR concentration 90 nM)
Procedure, shortened: as §1

[5] = test system: RXRa homodimer (NR concentration 180 nM)
Procedure, shortened: as §1

[6] = test system: THRa:RXRa (NR concentration 90 nM, RXRa partner concentration 90 nM)
Procedure, shortened: as §1

[7] = test system: THRa homodimer (NR concentration 90 nM)
Procedure, shortened: as §1

[8] = test system: VDR:RXRa (NR concentration 270 nM, RXRa partner concentration 90 nM)
Procedure, shortened: as §1

[9] = test system: VDR homodimer (NR concentration 270 nM)
Procedure, shortened: as §1

Sequence | PBM binding z-score [1] | PBM binding z-score [2] | PBM binding z-score [3] | PBM binding z-score [4] | PBM binding z-score [5] | PBM binding z-score [6] | PBM binding z-score [7] | PBM binding z-score [8] | PBM binding z-score [9]
CGTCCAAGGTCATAGGAGGTCCGTGAAGACAGAT | 3.8 | 5.84 | 5.85 | 3.86 | 6.02 | 4.51 | 2.24 | 4.88 | 3.33
CAAACTAGGTCAAGAGGTCTAAGTCCGCTTCCCG | 3.42 | 4.23 | 4.4 | 1.73 | 2.76 | 2.82 | 1.1 | 3.91 | 1.23
TTACTAAGGTGAAGGTCGTTGATCCCTCTGTAGA | 1.96 | 1.85 | 1.21 | 0.794 | 2.31 | 3.16 | 1.98 | 1.73 | 1.11
TCTAGTTGGTCACGGAGGTCACACAGGACGGGTA | 4.25 | 4.69 | 4.9 | 0.898 | 4.86 | 3.75 | 2.62 | 5.94 | 3.06
ATCTCTAAGTAAGACTCAGTTCAGTGAAGAACGC | 0.513 | 0.345 | 0.42 | 0.804 | -0.0426 | 0.401 | 0.351 | 0.712 | 1.57
GATACAGGGTCAGCTAGAGGCAAGAGTATGGAAA | 2.77 | 4.72 | 4.64 | 0.963 | 4.52 | 2.8 | 0.438 | 2.63 | 0.394
CCTATTAGTTGACCATAAGGGCAGCCGAAGCTCG | 1.55 | 0.749 | 0.64 | 0.252 | 0.392 | 1.36 | 0.892 | 0.304 | 0.242
CTCGAACGGTCGGTTGAGGTGAGTATACGGATAA | 0.411 | 0.215 | 0.464 | -0.356 | -0.11 | 3.27 | 0.822 | -0.265 | -0.341
TGAATGAGGTTAAAGACCAGGGAACGTGGCGTCG | 0.539 | 1.91 | 0.92 | 0.895 | 2.95 | 2.14 | 0.297 | 1.09 | 0.179
TAACCTAGGTCATTGGGCCAGTATAGTACGCATC | 3.46 | 4.58 | 4.75 | 2.44 | 3.95 | 3.19 | 1.52 | 2.89 | 2.14
AATACAGGGTCATCGTAGGCTAGAGTACGCACAG | 3.49 | 5.66 | 5.17 | 3.57 | 6.87 | 4.05 | 1.63 | 5.2 | 4.03
TCATATAGGTAAACAGGTGAAAGCCCGTAAGTTA | 0.749 | 0.546 | 0.364 | 1.2 | 1.64 | 0.571 | 0.487 | 1.15 | -0.138
AGTCAAAGTTCATCTAGGTAACGTACGATATGCT | 3.93 | 5.49 | 5.82 | 4.69 | 4.69 | 3.28 | 0.448 | 5.15 | 5.04
AGTCAAGGTTCACTAGGTAACGTAAGATTCAGCT | 1.85 | 2.74 | 2.72 | 3.92 | 2.57 | 1.8 | 0.553 | 3.27 | 3.78
CGAACTAGGTCAAGGACAGTGAGTCTCCGCACGC | 3 | 3.43 | 4.13 | 1.02 | 2.28 | 3.1 | 1.85 | 1.16 | 0.408
TCTTGTACATCAAGCAGGTTAAGAAAGCCTGAGT | 0.323 | 0.395 | 0.0243 | 0.896 | 0.677 | 0.334 | -0.0584 | 0.528 | 0.438
TCTATTAGTAGAAGGGCAACCGACGAGTCCGTTT | 0.923 | 0.406 | 0.636 | 1.23 | 0.785 | -0.0492 | -0.359 | 0.796 | 1.18
CCTGCTACGTCATGGTCAGCTAATCTACAGTATG | -0.0724 | 0.00255 | -0.0549 | 0.43 | -0.184 | -0.381 | -0.695 | -0.408 | -0.512
TCGAGTAGGTTACGGGCATTCAGAATGGCGTCGA | 0.362 | 0.594 | 0.594 | -0.00223 | 0.855 | 0.116 | -0.913 | -0.46 | -0.716
TCTTGTAGATGAAGCAGGTTAAGAAAGCCTGAGT | -0.21 | -0.0639 | -0.213 | 0.667 | 0.257 | -0.0515 | -0.455 | 0.456 | -0.176
CCAGACAGGTGAGAAGGTATCTCAGCCTCGATTA | -0.0686 | 0.015 | 0.26 | 0.0467 | 0.0793 | -0.219 | -0.183 | -0.224 | -0.56
AATACAGGGTCATCGTAGGACAGAGTACGCACAG | 3.3 | 5.62 | 5.18 | 3.38 | 6.61 | 4.82 | 1.71 | 5.5 | 4.11
CGAACTAGGTCAGAACCGGACAGTGAAGGATGAT | 1.76 | 2.4 | 3.3 | 0.258 | 1.12 | 1.72 | 0.00608 | 0.264 | -0.191
TCTAGGAGGACACGAAAGGTCAGAGCTCGACATC | 4.84 | 4.88 | 5.11 | 1.35 | 4.21 | 3.98 | 1.4 | 3.42 | 0.994

Sequence | PBM binding z-score [1] | PBM binding z-score [2] | PBM binding z-score [3] | PBM binding z-score [4] | PBM binding z-score [5] | PBM binding z-score [6] | PBM binding z-score [7] | PBM binding z-score [8] | PBM binding z-score [9]
CGAACTAGATCAAGGACAGTGAATCTCCGCACGC | 0.0367 | -0.32 | 0.287 | 0.258 | -0.168 | 1.22 | 1.24 | -0.37 | -0.103
ATCGAAAGGTCGTGTGGTGAGTATACAGAAAGGC | 2.97 | 4.21 | 3.83 | 2.19 | 4.59 | 2.39 | 0.842 | 3.66 | 2.03
TTACCAAGGTGAAATGTCGTTGATGCACGCCTTG | 0.644 | 0.864 | 0.648 | 0.115 | 1.16 | 1.82 | 0.71 | 0.159 | -0.183
GCTAGTTGGTCAGTAATAGGTCACACACCGGTCG | 3.86 | 3.12 | 2.58 | 0.228 | 2.43 | 2.06 | 0.841 | 1.73 | 0.317
AGTTAAAGTTCATCTAGGTAACGTAAGATATGCT | 3.84 | 5.06 | 5.65 | 4.63 | 4.14 | 3.21 | 0.583 | 4.42 | 5.32
CCTACTGGGCCACGAAAGGTCATTGAATCAGTGA | 4.71 | 4.78 | 4.92 | 0.485 | 5.26 | 3.64 | 0.999 | 4.14 | 1.9
ATATGTAGGTTACATCCGGGTCACTCAGGCTATG | 3.14 | 3.8 | 2.2 | 0.745 | 3.03 | 3.94 | 2.97 | 3.71 | 2.29
ATATGTAGGTTCTCGGGTCATTCAGTTTGCGCAT | 2.61 | 2.47 | 1.7 | 2.28 | 2.88 | 3.46 | 3.29 | 5.04 | 4.65
CCTAGCAGGCCAGGGTCACTAAAGCATTTCGCTT | 2.69 | 2.79 | 2.41 | 0.297 | 2.89 | 2.67 | 0.878 | 2.08 | 0.922
CAGCCTAGGTAAGGGCCAGTATAGGAGGAACGTT | -0.166 | -0.284 | 0.264 | -1.12 | -0.418 | -0.373 | -0.773 | -0.84 | -0.434
CCAGACAGGTTAAAGGTAACTCAGTCTGGTACGC | 1.09 | 2.24 | 1.28 | 0.388 | 3.23 | 1.37 | -0.0486 | 1.62 | 0.276
ACTATTAGTTGAGACGAGGGCAGCCGATAGGTTG | 0.756 | 0.374 | 0.715 | 0.298 | 0.449 | 2.02 | 0.0606 | 0.339 | 0.189
CAAACTAAGTCACAGAGGTCAAAGTCCGTGCGTA | 4.47 | 5.34 | 4.96 | 2.26 | 5.91 | 3.71 | 1.87 | 6.65 | 4.45
CCGACTGGGGCATAGGTTACCATACTCAGTACGA | 0.786 | 0.922 | 0.833 | -0.223 | 1.03 | 0.28 | -0.456 | -0.0526 | -0.332
GATACACGGTCAGCTAGAGGCCAGAGTATGGAAA | 1.9 | 2.39 | 2.33 | -0.51 | 0.403 | 0.349 | -0.599 | -0.349 | -0.244
TCTGCGAGGTCAACGATGGTCAGCTAATCTGCTA | 4.5 | 6.57 | 7.19 | 3.91 | 7.18 | 4.26 | 2.92 | 5.38 | 3.6
AGTCAAAGTTTAGGACGAGGTAACGTAAAGCACG | 0.774 | 0.936 | 1.26 | 0.5 | 0.477 | 2.59 | 1.51 | 0.00949 | 0.0811
TGACTGAGGTTATAAGATCAGGGAACGTTGCAAA | 0.146 | 1.59 | 0.985 | 0.64 | 1.87 | 1.58 | -0.016 | 0.798 | 0.435
TCTTGTAGATCAATAGAGTTTAAGAAAGTGCGCT | 0.231 | 0.0376 | 0.187 | 0.774 | 0.274 | 0.289 | -0.976 | 1.23 | 0.914
TAGCCTAGGTGATGGGCCAGTATACCACGCGAAC | -0.0783 | -0.276 | -0.196 | -1.47 | -0.236 | -0.153 | -0.23 | -0.726 | -0.76
TTACCAAGGCGAAAGGTCGTTGATGCACGCCTTG | 1.7 | 2.04 | 1.11 | 0.253 | 2.66 | 1.44 | -0.366 | 1.65 | 1.13
AGAATGAGGTTATTAAGATCACGGAATTGCGGTC | 0.99 | 1.37 | 1.01 | 2.19 | 2.01 | 2.42 | 0.72 | 3.68 | 1.73
TCGCGTAGGTTAGTCGGGGCATTCAGCCAACATA | 0.519 | 0.0765 | -0.112 | 0.21 | -0.0315 | 1.26 | -0.0265 | 2.54 | 0.208
ATCGAAAGGTCGTGAGGTGAGCATACAGAAAGGC | 3.19 | 4.58 | 4.26 | 1.12 | 5.3 | 3.45 | 1.68 | 3.19 | 0.917

From the supplement of paper PMC6555819
